Bioassay records: PubChem BioAssay, NMMLSC
Jurkat autofluor: autofluorescence counter-screen for VLA-4 integrin assays | fluorescence ratio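 (tested at 10 µM compound in the well)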 | Jurkat cells, compound autofluorescence, flow cytometry; hits give high values; 1 = vehicle-only cell background | 24,000 tested, 0.61% active;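 active means fluorescence ratio above 2.44, which is 1 plus 3 SD of all ratios; inconclusive means signal too bright to measure linearly, ratio around 10 or more; inactive means fluorescence ratio below 2.44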;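 further: green fluorescence of cells measured with 488 nm excitation and 530 nm emission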
VLA-4 allo ag: allosterically activates the human VLA-4 integrin; Jurkat cells, LDV-FITC binding, flow cytometry; activation, % at 10 µM (by protocol); 24,000 tested, under 10 active; AID 528;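 active means fluorescent ligand binding to cells raised by more than 40% of the manganese-induced maximum; inconclusive means compound's own fluorescence above 85% of the ligand control signal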;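 further: 0% = ligand binding without compound and 100% = manganese-stimulated maximal binding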
Target sequence (P13612 whole entry, looked up): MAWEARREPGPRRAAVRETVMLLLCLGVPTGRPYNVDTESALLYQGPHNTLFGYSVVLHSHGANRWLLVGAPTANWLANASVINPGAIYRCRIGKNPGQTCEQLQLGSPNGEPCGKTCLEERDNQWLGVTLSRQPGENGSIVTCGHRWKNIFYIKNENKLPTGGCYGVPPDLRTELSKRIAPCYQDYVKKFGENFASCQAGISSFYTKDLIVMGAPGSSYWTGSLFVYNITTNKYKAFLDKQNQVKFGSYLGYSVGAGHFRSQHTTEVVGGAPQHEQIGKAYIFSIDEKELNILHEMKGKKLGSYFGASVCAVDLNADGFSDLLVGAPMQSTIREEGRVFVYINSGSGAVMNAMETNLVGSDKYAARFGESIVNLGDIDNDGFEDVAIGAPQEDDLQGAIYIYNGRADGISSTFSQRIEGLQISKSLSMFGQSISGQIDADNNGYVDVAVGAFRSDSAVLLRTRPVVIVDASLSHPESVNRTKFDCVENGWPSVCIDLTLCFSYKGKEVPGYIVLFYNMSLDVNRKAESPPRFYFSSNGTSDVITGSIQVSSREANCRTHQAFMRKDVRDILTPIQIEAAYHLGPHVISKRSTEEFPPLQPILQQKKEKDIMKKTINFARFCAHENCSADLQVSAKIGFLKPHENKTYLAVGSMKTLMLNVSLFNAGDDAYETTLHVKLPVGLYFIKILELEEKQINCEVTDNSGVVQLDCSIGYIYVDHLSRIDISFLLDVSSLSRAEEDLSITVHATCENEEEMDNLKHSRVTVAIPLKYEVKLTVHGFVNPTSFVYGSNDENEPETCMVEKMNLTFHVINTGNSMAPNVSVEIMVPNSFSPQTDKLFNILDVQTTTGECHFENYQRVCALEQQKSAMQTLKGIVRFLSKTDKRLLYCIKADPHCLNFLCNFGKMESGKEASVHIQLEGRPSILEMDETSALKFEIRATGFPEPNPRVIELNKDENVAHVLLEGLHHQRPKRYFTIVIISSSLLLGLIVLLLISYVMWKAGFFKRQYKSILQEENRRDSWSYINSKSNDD
LNCaP diff act: promotes differentiation of LNCaP prostate cells. AID 795. flow cytometry side scatter, 4 d. 24,000 tested, 0.56% active. side scatter shift, % at 10 µM;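 active means side scatter shift above 30%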;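 further: androgen-responsive LNCaP prostate cancer cells in charcoal-stripped serum medium; percent of cells past a gate set so DMSO wells show 10% shift; higher shift means more granular cells and more differentiation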
VLA-4 antagonist: blocks LDV-FITC ligand binding to Mn2+-activated human VLA-4 integrin. P13612. Jurkat cells, LDV-FITC binding with Mn2+, flow cytometry; 100% = Mn2+-driven binding gain fully reversed. inhibition, % at 10 µM (by protocol). 24,000 tested, 0.2% active;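 active means inhibition above 50%; inconclusive means compound itself fluorescent, judged against control cell fluorescence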;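 further: 0% = Mn2+ stimulated cells lacking compound and 100% = ligand binding without Mn2+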
Numbers without * were called inactive; ? = inconclusive; / = no result shown. Sampled rows, rich in hits. Any-hit rate of the full collection: about 1.5%.

SMILES | Jurkat autofluor | VLA-4 allo ag | LNCaP diff act | VLA-4 antagonist
C=C(CC)C(=O)c1ccc(OCC(=O)O)c(Cl)c1Cl | 0.99 | -3.5 | 5.0 | -19.0
CCOc1ccc(-c2cc(C(=O)NCCCN3CCN(CC)CC3)c3ccccc3n2)cc1 | 1.09 | 2.0 | 37.0* | -21.0
COc1ccc(CC(=O)OCC(=O)NC(=O)NC2CCCCC2)cc1 | 0.96 | 2.0 | 12.0 | 9.0
O=C(NCCCN1CCOCC1)c1cc(-c2ccc3c(c2)OCO3)nc2ccccc12 | 1.08 | 0.0 | 12.0 | 5.0
CCOC(=O)Cn1c(=O)oc2cc(S(=O)(=O)N3CCC(N4CCCCC4)CC3)ccc21 | 1.27 | 5.0 | 3.0 | 7.0
CC1(C)COCN1S(=O)(=O)c1ccc(C(=O)Nc2nnc(-c3ccc(Cl)s3)o2)cc1 | 1.16 | -3.7 | 14.0 | 39.0
CCOc1cccc2cc(-c3cn4cc(C)ccc4n3)c(=O)oc12 | 1.03 | 6.0 | 57.0* | -19.0
CCCCn1c(NC(=O)CC)c(C#N)c2nc3ccccc3nc21 | 3.14* | ? | 8.0 | ?
CCN(CC)CCCNc1oc(-c2cccc(Cl)c2)nc1C#N | 0.84 | 18.0 | 32.0* | -25.5
CCN1CCN(c2cc(C)c3cc(NC(=O)c4ccc(Br)o4)ccc3n2)CC1 | 1.03 | -2.0 | 53.0* | 9.0
O=C1c2ccccc2-c2nc3ncnn3c(-c3ccccc3Cl)c21 | 3.7* | ? | 4.0 | ?
Cc1c(C(=O)N2CCN(c3ccc(F)cc3)CC2)sc2nc(-c3ccccc3)cn12 | 1.06 | -9.0 | 7.0 | 30.0
CCSc1cc(C2C(C(=O)OC)=C(C)NC3=C2C(=O)CCC3)c(C)o1 (centres undefined) | 0.95 | -1.5 | 8.0 | -4.0
c1ccc(N2CCN(c3nnc(Cc4cccnc4)c4ccccc34)CC2)nc1 | 1.17 | -4.0 | 30.0* | 2.0
Cc1noc(/C=C/N(C)C)c1S(=O)(=O)N1CCCC(C(=O)NCc2ccccc2Cl)C1 (centres undefined) | 1.05 | -3.0 | 16.0 | 34.0
CC(C)Oc1ccc(C(CC(=O)O)NC(=O)C2CCCCC2)cc1 (centres undefined) | 1.04 | -11.5 | 12.0 | 96.5*
O=c1c[n+]([O-])c2ccccc2n1OCc1c(F)cccc1F | 3.11* | ? | 13.0 | ?
CCOC(=O)Cn1c(=O)oc2cc(S(=O)(=O)Nc3c(C)cc(C)cc3C)ccc21 | 6.02* | ? | 10.0 | ?
COC(=O)c1cc(-c2ccccc2)sc1NC(=O)c1cc(C)on1 | 1.03 | 7.0 | 35.0* | -11.0
CC(C)Cn1c(=O)c(C2=NS(=O)(=O)c3ccccc3N2)c(O)c2ccccc21 | 0.98 | -53.0 | 3.0 | 59.0*
O=C(Cc1ccc(-n2cccc2)cc1)N1CCc2ccccc21 | 4.92* | ? | 10.0 | ?
CC1=C(C(=O)Nc2ccccc2C)C(c2ccc(C)o2)N2C(=O)CSC2=N1 (centres undefined) | 1 | 8.0 | 11.0 | -5.0
Cc1cccn2c(=O)c3cc(C#N)c(=NC(=O)c4ccncc4)n(Cc4ccco4)c3nc12 | 4.14* | ? | 8.0 | ?
CCCCOc1ccc(-c2nnn(CC(=O)Nc3ncc(CC(=O)OCC)s3)n2)cc1 | 1 | -34.5 | 9.0 | 93.5*
CCN(CC)CC(=O)Nc1ccc(-c2nc3cc(NC(=O)CN(CC)CC)ccc3o2)cc1 | 1.13 | 14.5 | 42.0* | -25.5
SMILES | Jurkat autofluor | VLA-4 allo ag | LNCaP diff act | VLA-4 antagonist
S=C(NCC1CCCO1)n1nnc2ccccc21 (centres undefined) | 1.06 | -6.0 | 11.0 | -7.5
Cc1ccc(CNC(=O)Nc2cccs2)cc1 | 0.99 | 0.0 | 8.0 | -4.0
Cc1nc(SCC(=O)c2c[nH]c3ccccc23)n[nH]1 | 3.39* | ? | 9.0 | ?
CCOC(=O)N1CCC(NC(=O)CCc2c(C)nc3ncnn3c2C)CC1 | 1 | -1.0 | 2.0 | 10.0
CC1CCCCN1CCNC(=O)c1ccc2c(=O)n(CCc3ccccc3)c(=O)[nH]c2c1 (centres undefined) | 1.05 | 2.3 | 48.0* | -6.0
Cc1ccc(CNC(=O)CCS(=O)(=O)c2cccc3nonc23)cc1 | 1.04 | -5.0 | 5.0 | -21.0
Cc1cc(N2CCC(N(C)C3CCCC3)CC2)nc2cc(O)ccc12 | 0.87 | ? | 44.0* | ?
CNc1nn(-c2cccc(Cl)c2)nc1N | 8.09* | ? | 13.0 | ?
CCOc1cccc2cc(-c3nnc(NCc4ccco4)s3)c(=O)oc12 | 1.56 | ? | 9.0 | ?
COc1ccccc1NS(=O)(=O)c1ccc(Br)s1 | 1.11 | -1.0 | 8.0 | -4.0
COC(=O)C1CCN(C(=O)c2sc3nc(-c4ccc(F)cc4)cn3c2C)CC1 | 1.15 | -2.0 | 13.0 | -3.0
Cc1ccc(C2=Nc3ccccc3NC(C)(c3ccc(C)o3)C2)o1 (centres undefined) | 1.11 | 8.0 | 35.0* | 1.0
N=c1n(CCO)c2ccccc2n1CCOc1ccc(Cl)cc1Cl | 1.11 | -5.0 | 39.0* | 13.0
Cc1ccc2c(c1)NC(=O)C(CC(=O)NCCCN1CCCCC1)O2 (centres undefined) | 0.8 | ? | 11.0 | ?
Cn1c(=O)c2c(-c3ccncc3)c3c(nc2n(C)c1=O)-c1ccccc1C3=O | 1 | -2.0 | 9.0 | -14.5
c1ccc2c(c1)nc(NCC1CCCO1)c1nnnn12 (centres undefined) | 5.01* | ? | 14.0 | ?
O=c1c2cn[nH]c2[nH]c(=S)n1-c1ccccc1F | 0.95 | 2.0 | 2.0 | -11.0
CCOC(=O)Cn1c(=O)oc2cc(S(=O)(=O)NCc3ccccn3)ccc21 | 3.65* | ? | 4.0 | ?
COc1ccc(Cn2c(C)nc3c(c2=O)c2nc4ccccc4nc2n3Cc2ccco2)cc1 | 1.25 | 5.5 | 58.0* | -16.0
COc1ccc(S(=O)(=O)N2CCN(CC(=O)Nc3cc(C(F)(F)F)ccc3Cl)CC2)cc1 | 0.96 | 8.0 | 6.0 | 13.0
O=C(Nc1ccc2c(c1)OCO2)OCc1ccccc1 | 1.12 | -5.5 | 7.0 | -14.5
CN(C)c1ccc(-c2nn3c(-c4ccc(Cl)cc4Cl)nnc3s2)cc1 | 1.03 | 3.5 | 39.0* | -7.5
COc1ccccc1N1CCN(C(=O)c2sc3nc(-c4ccccc4)cn3c2C)CC1 | 3.16* | ? | 9.0 | ?
COCCNC(=O)CC(NS(=O)(=O)c1ccc(NC(C)=O)cc1)C(C)C (centres undefined) | 1.06 | 2.3 | 31.0* | -2.7
CCCC(=O)Nc1ccc(-c2nc3cc(C)c(C)cc3o2)cc1 | 1.04 | 2.0 | 5.0 | 10.0
COc1ccccc1-c1nnc(NC(=O)c2ccc(S(=O)(=O)N(C)C)cc2)o1 | 5.14* | ? | 6.0 | ?
CCCCCn1c(=O)[nH]c2cc(C(=O)NCCCN3CCC(C)CC3)ccc2c1=O | 1.07 | -8.0 | 16.0 | 18.0
CCOC(=O)C1CCN(C(=O)c2sc3nc(-c4ccccc4)cn3c2C)CC1 | 2.78* | ? | 8.0 | ?
